Inconclusive results are not listed. Where a call stands in place of a potency, no number is given. Active and inactive are the calls of the source. Unless noted, the call rests on the fitted dose curve; in most records, active means well fitted curve in the direction sought with a large enough effect; inconclusive means small, poorly fitted or top-dose-only effect, or another doubt; inactive means no such curve, though single readings can be large; an effect the other way counts as inactive or inconclusive.
Key:
[1] = Validation of Assay for Modulators of Lamin A Splicing (AID 1459; active means well fitted curve in the direction sought with a large enough effect in the signal ratio; the % refers to the signal ratio;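 further: cells exposed to compound for two days before reading; ratio rise marks activators and ratio drop marks inhibitors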)
Summary of the method: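 Splicing correction is reported by an EGFP-containing lamin A minigene in stably transfected S3 HeLa cells, while DsRed2 controls for viability and nonspecific signal. Cells are exposed to compounds for 48 hrs before the GFP over RFP ratio is taken.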

[2] = qHTS Assay for Lipid Storage Modulators (AID 1519; calls by dose curve); conditions: Drosophila S3 cells, BODIPY lipid droplet/cell ratio, laser cytometry, cells loaded with oleic acid
Summary of the method: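 Cells seeded at 5,000 per well were treated with compounds over a concentration series and loaded with oleic acid (400 uM, as added). Lipid droplet fluorescence (488 nm excitation, 500-530 nm channel) was read by laser-scanning cytometry and normalized to 20 uM Triacsin C.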

[3] = target: DNA repair nuclease/redox regulator APEX1 (Homo sapiens) (UniProt P27695); assay: qHTS Validation Assay for Inhibitors of the Human Apurinic/apyrimidinic Endonuclease 1 (APE1) (AID 1705;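 further: TAMRA fluorescence gain over two minutes as APE1 cuts a quenched THF abasic duplex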)
Chain of DNA repair nuclease/redox regulator APEX1 (Homo sapiens) (P27695 whole entry, looked up): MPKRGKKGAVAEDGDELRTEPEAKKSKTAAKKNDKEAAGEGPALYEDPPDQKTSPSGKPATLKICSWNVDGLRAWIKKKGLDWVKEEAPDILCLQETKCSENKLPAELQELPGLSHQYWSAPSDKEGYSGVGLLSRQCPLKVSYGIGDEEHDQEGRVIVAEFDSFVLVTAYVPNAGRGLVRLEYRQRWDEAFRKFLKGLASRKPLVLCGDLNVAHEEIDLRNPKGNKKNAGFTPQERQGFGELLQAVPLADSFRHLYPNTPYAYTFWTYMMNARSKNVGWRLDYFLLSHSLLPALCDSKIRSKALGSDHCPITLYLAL
Summary of the method: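 Endonuclease activity of human APE1 is followed as dequenching when the enzyme incises a tetrahydrofuran abasic site in a short duplex labelled 5'-TAMRA/3'-BHQ-2 (50 nM final), after 15 min enzyme–compound preincubation at room temperature.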

[4] = target: Endonuclease 4 (Escherichia coli (strain K12)) (UniProt P0A6C1); assay: Counterscreen for APE1 Inhibitors: qHTS Validation Assay for Inhibitors of Endonuclease IV (AID 1708)
Summary of the method: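 E. coli EndoIV at 2 nM final, preincubated 15 min at room temperature with compound, then 50 nM TAMRA/BHQ-2 THF abasic-site duplex added. Buffer: 50 mM Tris-HCl pH 7.5, 50 mM NaCl, 2 mM MgCl2, 1 mM DTT, 0.01% Tween-20. Kinetic fluorescence increase, third minus first read.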

[5] = qHTS for differential inhibitors of proliferation of Plasmodium falciparum line 7G8 (AID 1815);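 further: potency means the concentration at half of the fitted maximal effect; parasite growth measured after three days of incubation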
[6] = qHTS for differential inhibitors of proliferation of Plasmodium falciparum line GB4 (AID 1816); conditions: Potency: Plasmodium falciparum GB4 proliferation inhibition;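 further: potency means the concentration at half of the fitted maximal effect; parasite growth measured after 72 h incubation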
[7] = qHTS for differential inhibitors of proliferation of Plasmodium falciparum line D10 (AID 1877);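 further: potency means the concentration at half of the fitted maximal effect; parasites grown with compound for 72 h before DNA staining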
[8] = qHTS for differential inhibitors of proliferation of Plasmodium falciparum line W2 (AID 1883); conditions: Potency: Plasmodium falciparum W2 proliferation inhibition;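 further: potency means the concentration at half of the fitted maximal effect; parasites grown with compound for 72 h before lysis and staining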
[9] = qHTS for differential inhibitors of proliferation of Plasmodium falciparum line HB3 (AID 1886); conditions: Potency: Plasmodium falciparum HB3 proliferation inhibition;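 further: potency means the concentration at half of the fitted maximal effect; parasites grown with compound for 72 h before SYBR Green readout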
[10] = target: ATP-dependent DNA helicase Q1 (Homo sapiens) (UniProt P46063); assay: qHTS Validation Assay for Inhibitors of RecQ-Like Dna Helicase 1 (RECQ1) (AID 2353)
Chain of ATP-dependent DNA helicase Q1 (Homo sapiens) (P46063 whole entry, looked up): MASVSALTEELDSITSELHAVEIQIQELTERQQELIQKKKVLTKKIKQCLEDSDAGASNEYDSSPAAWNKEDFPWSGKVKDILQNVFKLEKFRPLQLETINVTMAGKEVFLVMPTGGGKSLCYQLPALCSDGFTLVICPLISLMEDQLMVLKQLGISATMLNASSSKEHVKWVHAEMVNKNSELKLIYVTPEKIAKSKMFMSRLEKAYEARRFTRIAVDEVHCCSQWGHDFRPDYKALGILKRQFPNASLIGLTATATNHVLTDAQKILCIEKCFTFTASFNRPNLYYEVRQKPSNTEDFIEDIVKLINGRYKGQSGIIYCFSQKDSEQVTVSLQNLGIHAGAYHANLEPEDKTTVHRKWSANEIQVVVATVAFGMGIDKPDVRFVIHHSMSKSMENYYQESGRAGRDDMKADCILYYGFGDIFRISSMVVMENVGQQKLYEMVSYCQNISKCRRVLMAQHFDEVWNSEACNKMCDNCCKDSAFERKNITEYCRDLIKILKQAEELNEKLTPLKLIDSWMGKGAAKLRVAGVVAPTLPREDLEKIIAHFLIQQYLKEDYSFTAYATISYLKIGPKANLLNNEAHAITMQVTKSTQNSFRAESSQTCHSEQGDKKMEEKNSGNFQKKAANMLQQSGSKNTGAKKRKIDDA
Summary of the method: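 50 nM RECQ1T1 preincubated 15 min with compound in Tris pH 8.0 buffer with MgCl2, DTT, Tween-20 and 2.5 ug/ml poly(dI-dC); started with 200 nM TAMRA/BHQ-2 forked duplex and 2 mM ATP. Unwinding read as fluorescence (525/598 nm), two reads 2 h apart.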

[11] = Validation screen for small molecules that induce DNA re-replication in MCF 10A normal breast cells (AID 463097); further: nearly all actives have a fitted effect of over 60% in size
Summary of the method: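 DNA re-replication was detected as a rise in nuclei with elevated Hoechst fluorescence after a 48 hr compound exposure of MCF 10A cells at 37 C.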

[12] = Quantitative high throughput screen for delayed death inhibitors of the malarial parasite plastid, 48 hour incubation (AID 488752); further: nearly all actives have a fitted effect of over 65% in size
Summary of the method: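 Erythrocytes infected with firefly luciferase-expressing P. falciparum (2% hematocrit, 0.1% parasitemia) cultured with compound for 48 h at 37 C, 5% CO2, in RPMI 1640/0.5% Albumax. Growth inhibition read as loss of luminescence.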

[13] = target: M-phase phosphoprotein 8 (Homo sapiens) (UniProt Q99549); assay: qHTS Validation Assay for Inhibitors for MPP8 Chromodomain Interactions with Methylated Histone Tails (AID 488949);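 further: AlphaScreen signal from MPP8 chromodomain bound to biotinylated H3K9me3 peptide; top concentration of the series differs between compounds; nearly all actives have a fitted effect of over 55% in size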
Chain of M-phase phosphoprotein 8 (Homo sapiens) (Q99549 whole entry, looked up): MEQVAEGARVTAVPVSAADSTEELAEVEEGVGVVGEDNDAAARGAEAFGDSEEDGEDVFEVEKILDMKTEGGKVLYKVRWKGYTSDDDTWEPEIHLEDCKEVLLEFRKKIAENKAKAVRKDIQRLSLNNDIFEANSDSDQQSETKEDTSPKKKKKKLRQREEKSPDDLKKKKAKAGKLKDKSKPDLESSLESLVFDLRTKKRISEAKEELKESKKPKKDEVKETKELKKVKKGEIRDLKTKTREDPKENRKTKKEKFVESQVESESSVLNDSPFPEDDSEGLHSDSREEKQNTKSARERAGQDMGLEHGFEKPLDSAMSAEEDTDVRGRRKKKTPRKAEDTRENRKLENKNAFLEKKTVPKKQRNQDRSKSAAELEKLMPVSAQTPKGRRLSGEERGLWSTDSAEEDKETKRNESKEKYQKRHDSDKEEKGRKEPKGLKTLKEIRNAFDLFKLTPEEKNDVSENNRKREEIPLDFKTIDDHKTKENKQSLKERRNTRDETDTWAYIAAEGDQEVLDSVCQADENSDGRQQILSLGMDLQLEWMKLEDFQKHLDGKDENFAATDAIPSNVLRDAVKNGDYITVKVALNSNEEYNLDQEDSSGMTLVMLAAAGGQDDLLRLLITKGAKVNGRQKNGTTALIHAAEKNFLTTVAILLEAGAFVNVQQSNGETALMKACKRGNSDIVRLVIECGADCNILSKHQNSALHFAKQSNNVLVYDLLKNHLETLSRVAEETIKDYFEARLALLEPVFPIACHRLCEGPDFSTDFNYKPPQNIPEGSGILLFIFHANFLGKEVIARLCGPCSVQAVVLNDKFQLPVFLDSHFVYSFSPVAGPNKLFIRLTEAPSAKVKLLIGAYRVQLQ
Summary of the method: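 Disruption of the preformed MPP8–trimethyl-H3K9 peptide complex (both 50 nM, 30 min, RT) is measured after 30 min compound exposure, using AlphaScreen proximity beads; aurintricarboxylic acid titration serves as plate control.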

[14] = target: Transient receptor potential cation channel subfamily V member 1 (Homo sapiens) (UniProt Q8NER1); assay: HTS Assay for Compounds that Act as Enhancers of the Vanilloid Receptor 1 (AID 488979)
Chain of Transient receptor potential cation channel subfamily V member 1 (Homo sapiens) (Q8NER1 whole entry, looked up): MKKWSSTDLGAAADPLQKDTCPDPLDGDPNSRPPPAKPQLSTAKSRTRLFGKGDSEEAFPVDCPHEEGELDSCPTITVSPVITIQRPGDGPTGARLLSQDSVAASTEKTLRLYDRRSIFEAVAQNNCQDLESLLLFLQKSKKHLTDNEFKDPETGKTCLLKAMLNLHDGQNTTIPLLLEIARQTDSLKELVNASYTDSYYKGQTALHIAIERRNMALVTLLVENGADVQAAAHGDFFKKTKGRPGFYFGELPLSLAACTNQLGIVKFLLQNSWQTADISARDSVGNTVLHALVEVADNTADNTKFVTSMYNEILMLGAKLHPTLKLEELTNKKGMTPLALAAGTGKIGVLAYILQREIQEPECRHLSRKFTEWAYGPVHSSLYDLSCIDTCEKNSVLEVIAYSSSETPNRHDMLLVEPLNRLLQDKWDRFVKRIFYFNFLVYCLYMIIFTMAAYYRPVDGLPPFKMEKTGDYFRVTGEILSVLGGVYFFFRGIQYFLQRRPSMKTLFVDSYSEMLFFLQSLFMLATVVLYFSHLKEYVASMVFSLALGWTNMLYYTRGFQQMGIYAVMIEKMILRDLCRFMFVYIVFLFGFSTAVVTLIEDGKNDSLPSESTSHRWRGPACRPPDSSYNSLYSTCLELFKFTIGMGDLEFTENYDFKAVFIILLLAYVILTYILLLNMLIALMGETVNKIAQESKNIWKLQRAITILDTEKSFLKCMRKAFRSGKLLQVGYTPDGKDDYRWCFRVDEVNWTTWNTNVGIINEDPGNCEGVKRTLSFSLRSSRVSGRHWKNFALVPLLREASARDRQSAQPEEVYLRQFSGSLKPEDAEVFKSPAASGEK
Summary of the method: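 TRPV1 cells loaded with Fluo-8 calcium dye; compound added and Ca2+ signal (ex 480/em 520 nm) followed 3 min, then capsaicin at EC20 added and read 2 more min to detect enhancement.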

[15] = target: Galactokinase (Homo sapiens) (UniProt P51570); assay: qHTS Validation Assay for Inhibitors of Human Galactokinase (GALK) (AID 493189)
Chain of Galactokinase (Homo sapiens) (P51570 whole entry, looked up): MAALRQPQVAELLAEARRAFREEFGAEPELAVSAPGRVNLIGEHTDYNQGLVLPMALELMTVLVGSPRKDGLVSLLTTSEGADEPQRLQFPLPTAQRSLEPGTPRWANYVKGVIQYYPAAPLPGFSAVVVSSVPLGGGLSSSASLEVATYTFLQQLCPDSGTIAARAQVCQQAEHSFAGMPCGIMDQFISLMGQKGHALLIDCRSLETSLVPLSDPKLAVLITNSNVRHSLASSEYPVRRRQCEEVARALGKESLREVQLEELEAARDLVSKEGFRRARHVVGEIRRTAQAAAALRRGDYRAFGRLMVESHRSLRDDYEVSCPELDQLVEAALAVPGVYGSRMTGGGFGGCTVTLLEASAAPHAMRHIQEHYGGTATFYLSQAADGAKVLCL
Summary of the method: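 Compounds were pin-transferred into ATP buffer, then GALK-galactose mix was added (final 5 nM enzyme, 100 uM galactose, 35 uM ATP). After 1 h at room temperature, remaining ATP was measured luminescently.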

[16] = Validation screen for small molecules that induce DNA re-replication in SW480 colon adenocarcinoma cells (AID 504364)
Summary of the method: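 SW480 cells (250/well) exposed 48 h at 37 C, 5% CO2, then Hoechst-stained 40 min. Nuclear DNA content imaged by fluorescence scanning (405 nm excitation, 500-530 nm emission); re-replication scored as increased nuclei with elevated intensity.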

[17] = target: Voltage-gated inwardly rectifying potassium channel KCNH2 (Homo sapiens) (UniProt Q12809); assay: qHTS Assay for Small Molecule Inhibitors of the Human hERG Channel Activity (AID 588834);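 further: top concentration of the series differs between compounds; lower thallium flux fluorescence means stronger hERG block; nearly all actives have a fitted effect of over 50% in size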
Chain of Voltage-gated inwardly rectifying potassium channel KCNH2 (Homo sapiens) (Q12809 whole entry, looked up): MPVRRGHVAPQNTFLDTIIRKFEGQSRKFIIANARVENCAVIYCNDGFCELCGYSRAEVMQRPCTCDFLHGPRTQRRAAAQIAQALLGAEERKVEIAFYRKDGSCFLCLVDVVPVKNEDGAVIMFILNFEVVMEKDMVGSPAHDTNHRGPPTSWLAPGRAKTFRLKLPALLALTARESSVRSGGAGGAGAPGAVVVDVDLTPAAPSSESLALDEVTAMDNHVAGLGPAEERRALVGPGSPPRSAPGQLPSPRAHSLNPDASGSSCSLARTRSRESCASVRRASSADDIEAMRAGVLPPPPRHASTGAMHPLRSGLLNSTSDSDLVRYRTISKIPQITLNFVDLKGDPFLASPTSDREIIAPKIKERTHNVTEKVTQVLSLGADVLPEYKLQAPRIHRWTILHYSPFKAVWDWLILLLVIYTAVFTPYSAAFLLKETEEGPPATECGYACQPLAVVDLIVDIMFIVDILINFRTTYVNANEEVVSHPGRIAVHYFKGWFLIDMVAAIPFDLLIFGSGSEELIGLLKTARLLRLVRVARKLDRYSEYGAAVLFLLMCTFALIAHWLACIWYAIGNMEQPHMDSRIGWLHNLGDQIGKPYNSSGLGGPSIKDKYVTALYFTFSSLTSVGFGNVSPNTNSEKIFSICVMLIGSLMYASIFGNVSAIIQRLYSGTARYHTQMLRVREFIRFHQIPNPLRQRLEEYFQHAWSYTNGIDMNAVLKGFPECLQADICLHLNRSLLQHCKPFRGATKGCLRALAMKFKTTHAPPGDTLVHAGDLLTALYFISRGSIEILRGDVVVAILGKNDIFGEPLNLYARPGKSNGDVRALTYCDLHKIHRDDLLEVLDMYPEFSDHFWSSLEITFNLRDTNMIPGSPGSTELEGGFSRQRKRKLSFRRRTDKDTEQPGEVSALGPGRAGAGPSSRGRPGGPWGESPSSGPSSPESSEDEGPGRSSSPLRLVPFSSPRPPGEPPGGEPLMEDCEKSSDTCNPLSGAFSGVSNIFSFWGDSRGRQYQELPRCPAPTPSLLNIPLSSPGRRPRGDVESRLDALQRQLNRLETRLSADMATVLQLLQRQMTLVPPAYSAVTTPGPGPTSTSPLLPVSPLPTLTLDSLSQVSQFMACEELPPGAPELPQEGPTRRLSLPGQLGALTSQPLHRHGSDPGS
Summary of the method: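 Measured: FluxOR fluorescence after thallium stimulation in U2OS cells transduced with hERG by baculovirus. Compounds pre-incubated around 10 min; medium Opti-MEM with 2% FCS. AC50 from Hill equation.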

[18] = system: Zika virus NS2B-NS3 protease; assay: Primary screen GU AMC qHTS for Zika virus inhibitors (AID 1347154); further: nearly all actives have a fitted effect of over 70% in size
Summary of the method: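 Unlinked Zika NS2B hydrophilic domain–NS3 protease complex at 25 nM in 10 mM Tris-HCl pH 8.0, 0.01% Tween 20, with an AMC peptide substrate. Fluorescence change (340/450 nm) over 15 min at room temperature, normalized to controls, fitted to 4-parameter Hill.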

Structure (SMILES): C/C=C1\C(=O)CC2C3CCC4=CC(=O)CC[C@]4(C)C3CC[C@]12C (stereo not given in full)
- outcome [1]: inactive
- activity change, negative = inhibition ([2]; at 57.5 µM (top of the series)): 1.38% (inactive)
- max response ([2]; measured here: cell count channel max response): 72.1%
- max response ([2]; measured here: lipid channel max response): 74.6%
- Potency [3]: inactive
- Potency [4]: inactive
- Potency [5]: 11.2 µM (active)
- Potency [6]: 14.1 µM (active)
- Potency [7]: 10 µM (active)
- Potency [8]: 7.08 µM (active)
- Potency [9]: 11.2 µM (active)
- Potency [10]: inactive
- Potency [11]: inactive
- Potency [12]: inactive
- Potency [13]: inactive
- outcome [14]: inactive
- outcome [15]: inactive
- outcome [16]: inactive
- Potency [17]: inactive
- Potency [18]: inactive

From PubChem BioAssay (NCATS)
